# Shown are actives, neighbours in structure and some others; about 8.7% of the full set was active somewhere.
# HP1b chromo inh: blocks HP1-beta chromodomain binding to methylated histone tails; P83916; AlphaScreen HP1-beta / biotin-H3K9me3 peptide binding; Potency, µM (titrated, usually from 114 µM), without a hit: at the top dose activity change, negative = inhibition, most hits filed as inhibitors; 0.56% of 390,000 active; AID 540317; note: nearly all actives have a fitted effect of over 70% in size
# Target sequence (P83916 whole entry, looked up): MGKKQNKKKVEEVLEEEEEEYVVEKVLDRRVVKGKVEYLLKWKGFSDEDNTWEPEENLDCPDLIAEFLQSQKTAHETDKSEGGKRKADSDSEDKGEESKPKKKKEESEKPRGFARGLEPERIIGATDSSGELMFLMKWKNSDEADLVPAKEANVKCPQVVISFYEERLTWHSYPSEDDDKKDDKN
#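 Compound inhibition of the preformed complex between 50 nM HP1-beta and 50 nM biotinylated H3K9me3 peptide was read by AlphaScreen. Buffer was PBS pH 7.4 with 0.01% Tween-20. Incubations ran 30 min at room temperature, with 10 ug/mL donor/acceptor beads.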
# ALOX12 inh: inhibitors of human 12S-lipoxygenase ALOX12. P18054. purified 12hLO, xylenol orange hydroperoxide absorbance. Potency, µM (highest dose often 108 µM), for inactives: at the top dose activity change, negative = inhibition, hits mostly inhibitors. 1.1% of 580,000 active. AID 1671190; note: % is set by controls: 0 for no effect and ±100 for the full control effect
#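 Hydroperoxide product was detected by ferrous iron/xylenol orange as the 573 to 405 nm absorbance ratio. Arachidonic acid at 40 uM (final) was turned over for 30 min at room temperature by 150 nM human 12hLO, pH 7.0 Hepes buffer, after 15 min compound preincubation.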
# BAZ2B block: blocks human BAZ2B | Q9UIF8 | AlphaScreen BAZ2B-H3K14Ac peptide displacement | Potency, µM (doses to about 114 µM), for the others: at the highest dose activity change, negative = inhibition, most hits filed as inhibitors | 4.4% of 360,000 active; note: % is set by controls: 0 for no effect and ±100 for the full control effect; nearly all actives have a fitted effect of over 60% in size
#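 Multi-concentration screen (max 110 uM) measuring displacement of acetylated histone H3 peptide from BAZ2B by AlphaScreen, using 50 nM protein, 50 nM peptide and 10 ug/mL streptavidin donor plus Ni-chelate acceptor beads.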
# JMJD2A Tudor inh: blocks the human JMJD2A Tudor domain; AlphaScreen JMJD2A-Tudor / H3K4me3 peptide binding; Potency, µM (doses to about 114 µM), for inactives: at the highest dose activity change, negative = inhibition, usual class: inhibitors; 4.4% of 390,000 active; note: % is set by controls: 0 for no effect and ±100 for the full control effect; nearly all actives have a fitted effect of over 50% in size
# Sfp PPTase inh: inhibitors of Bacillus subtilis Sfp phosphopantetheinyl transferase | 3.5% of 310,000 active | Potency, µM, inactives show largest response in the series, negative = inhibition, actives largely listed as inhibitors | Q9F4F7 | Biochemical Sfp PPTase activity, qHTS;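 note: the enzyme is Sfp with the accession as filed and its product quenches rhodamine fluorescence; 0% = enzyme reaction without inhibitor and -100% = no enzyme wells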
#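 Fluorescence-quenching assay with 15 nM Sfp, 5 uM rhodamine-CoA and 12.5 uM BHQ-2-labelled ybbR peptide in pH 7.6 Hepes/MgCl2 buffer. Enzyme was pre-incubated with compound for 15 min at room temperature. Rate was taken from the 30-min fluorescence change (525/598 nm).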
# G9a block: blocks human histone lysine methyltransferase G9a. G9a H3K9 monomethylation, AlphaScreen, 2 h. 8.8% of 350,000 active. Potency, µM (series often up to 102 µM), inactives show at the highest dose activity, negative = inhibition, usual class: inhibitors. Q96KQ7; note: % is set by controls: 0 for no effect and ±100 for the full control effect; nearly all actives have a fitted effect of over 75% in size
# Target sequence (Q96KQ7 913-1193 limits assumed): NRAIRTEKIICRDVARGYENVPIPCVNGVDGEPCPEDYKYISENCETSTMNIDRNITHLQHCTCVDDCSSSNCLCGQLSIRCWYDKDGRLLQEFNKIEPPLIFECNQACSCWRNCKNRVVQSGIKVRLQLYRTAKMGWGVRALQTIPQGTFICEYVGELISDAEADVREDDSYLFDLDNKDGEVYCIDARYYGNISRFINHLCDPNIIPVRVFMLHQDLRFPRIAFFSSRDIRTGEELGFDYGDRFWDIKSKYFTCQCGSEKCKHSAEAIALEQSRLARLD
#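 G9a (20 nM) was preincubated 15 min with compound, then reacted 2 h at room temperature with 500 nM biotin-H3K9 peptide and 20 µM SAM. Monomethyl-H3K9 detected by AlphaScreen using anti-H3K9me1 antibody.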
# Active calls of the source: *; i = inactive; ? = inconclusive; · = not tested or not shown; ! = a repeat was not active; [ ] = dose if it differs, or a comment. Calls come from the whole dose curve; as a rule, active = well fitted curve in the direction sought with a large enough effect; inconclusive = small, poorly fitted or top-dose-only effect, or another doubt; inactive = no such curve, though single readings can be large; an effect the other way counts as inactive or inconclusive. Potency is the fitted concentration of half-maximal effect.
SMILES,HP1b chromo inh,ALOX12 inh,BAZ2B block,JMJD2A Tudor inh,Sfp PPTase inh,G9a block
N#Cc1nc(-c2ccccc2)oc1N1CCC(C(N)=O)CC1,-5%,?,-5%,-18%,5%,-2%
COc1ccccc1-n1c(=S)sc2c(=O)n(Cc3ccco3)c(SC)nc21,-34%,9%,-38%,?,-1%,13µM*
Cc1ccccc1NNC(=O)C(=O)NNc1ccccc1C,?,?,50µM*,18µM*,-17%,?
C(=N\n1cnnc1)/c1ccc2c(c1)OCO2,22%,0%,7%,-14%,19%,18%
Oc1ccc(/C(Cc2ccc3ccccc3n2)=N\Nc2ccccc2)c(O)c1,71µM*,?,?,50µM*,-30%,7.9µM*
CC(/C=C\c1cccnc1)=C/C(=O)O,-5%,0%,50µM*!,56µM*!,-10%,-27%[59 µM]
CC1(COc2ccccc2)COc2ccc(C(=O)NCCc3ccccc3)cc2N1 (centres undefined),·,1%[176 µM],·,·,·,·
C/C(=N\Nc1cccc(Cl)c1)c1ccncc1,49%,18µM*,?,-35%,6%,?
CCCN(CCC)c1nc2ccccc2nc1C(C#N)C(=O)OCCOC (centres undefined),9%,?,-31%,-10%,-15%,-24%[59 µM]
COc1cccc(NC(=O)C(C)Nc2ccc3oc(C)nc3c2)c1 (centres undefined),·,-24%,·,·,·,·
COc1cc(/C=C2\CCCc3c2nc2ccccc2c3C(=O)O)cc(OC)c1O,2%,?,-16%,?,11µM*,·
Cc1ccc2nc(NC(=O)CSCC(=O)OCC(=O)c3ccc(Br)cc3)sc2c1,40%,0%,-6%,?,6%,45µM*
COc1cccc2sc(N(CCCN(C)C)C(=O)COc3ccc(Cl)cc3)nc12,26%,?,·,-20%,-26%,79µM*
Cc1noc([C@H]2CCN(Cc3cc(F)cc(F)c3)C[C@H]2NC(=O)C2CC2)n1,·,75%,·,·,·,·
COc1ccc(-c2ccc3c(c2)S(=O)(=O)c2cccc(C(=O)N4CCN(C5CCCCC5)CC4)c2C3=O)cc1OC,-11%,-14%,·,79µM*,·,·
Cc1ccc(Cl)c2c(C=O)c(C(C)(C)C)[nH]c12,·,-6%,·,·,·,·
O=[N+]([O-])c1ccc(NC2CCN(Cc3ccccc3)CC2)c([N+](=O)[O-])c1,?,-21%,?,-72%,13%,?
CC(=O)c1ccc(N2C(=O)C3C(C2=O)C(C(=O)c2ccc(Cl)cc2)N2CCCC32)cc1 (centres undefined),-16%,0%,?,-18%[11.4 µM],22µM*,?
S=C(NN=C1CCC(c2ccccc2)CC1)NC1CCCCC1 (centres undefined),·,35µM*,·,·,·,·
O=S(=O)(NCC1CCOCC1)c1cccc(F)c1,·,41%,·,·,·,·
CCCC/C=C/C=C\C=O,·,-2%[176 µM],·,·,·,·
Cc1cc(N/N=C/c2cccnc2)nc(NCc2ccccc2)n1,·,40%,·,·,·,·
Cc1ccc(-c2cc3c(=O)n(CCNC(=O)Cc4ccc(Cl)cc4)ccn3n2)cc1C,·,40µM*,·,·,·,·
Cc1ccc(-c2nc(-c3ccccc3Br)no2)cc1,·,5%,·,·,·,·
Fc1ccc(CN2CCSCC2)cc1Br,?,?,50µM*,3.2µM*,-17%,8.9µM*
SMILES,HP1b chromo inh,ALOX12 inh,BAZ2B block,JMJD2A Tudor inh,Sfp PPTase inh,G9a block
O=[N+]([O-])c1cccc(/C([O-])=C(/C(=S)Nc2cccc3ccccc23)[n+]2ccccc2)c1,?,-29%,-36%,?,35µM*,5.6µM*
COc1ccc(C(=O)Nc2ccc3c(c2)nc2n3CCSC2)cc1,-1%,2%,-26%,-7%,13%,50µM*
C=CCN(CC=C)C(=O)Nc1cccc(C(=O)NCC)c1,·,13%,·,·,·,·
N#CCCN(C(=O)c1ccco1)c1ccccc1,44%,-13%,3%,-12%,3%,-6%
CCCCn1c(CCC(=O)Nc2ccccc2C(C)(C)C)nc2c1c(=O)[nH]c(=O)n2CCC,·,8%,·,·,·,·
CCN(CC)c1ccc(NC(=O)CCCCCN2C(=O)c3ccccc3C2=O)cc1,?,0%,45µM*,25µM*,-11%,2.5µM*
Cc1cc2oc(=O)c3c(c2cc1OCc1nn[nH]n1)CCCC3,24%,0%,?,-14%,21%,71µM*
O=C(NC[C@H]1O[C@H](Cc2cc(COc3ccccc3)on2)CC[C@@H]1O)Nc1cccc(F)c1,·,11%,·,·,·,·
Cn1c(CN2CCCC2)nc2cc(NC(=O)c3cccs3)ccc21,20%,-10%,?,-36%,-20%,14µM*
Cc1ccc(N(C(=O)Cn2nnc3ccccc32)C(C(=O)NCc2ccco2)c2ccc(C)o2)cc1 (centres undefined),5%,i,-37%,-12%,-26%,?
C[C@@H]1O[C@@H](Oc2c(-c3cc(O)c(O)c(O)c3)oc3cc(O)cc(O)c3c2=O)[C@H](O)[C@H](O)[C@H]1O,?,?,50µM*,32µM*,32µM*!,45µM*
Cc1cccc(N=C2NN=C(c3c(C)[nH]c4ccccc34)CS2)c1,-34%,?,?,45µM*,40µM*,?
Nc1ccc(S(=O)(=O)NC2=NCCCCC2)cc1N,9%,7%,·,-10%,18%,?
CC(C)CN(C(=O)COC(=O)c1ccccn1)c1c(N)n(Cc2ccccc2)c(=O)[nH]c1=O,-13%,-19%,?,6.3µM*,·,45µM*
O=[N+]([O-])c1cccc(NC(=S)N2CCCC2)c1,50%,0%,-13%,-9%,-2%,·
Cc1nc2cc(F)ccc2cc1C(=O)N1CCN(S(=O)(=O)c2ccc(C#N)cc2)CC1,·,0%,·,·,·,·
COc1cc2c(cc1NC(=O)c1ccccc1C)n(C)c(=O)n2C,15%,-14%,50µM*,-22%,·,-10%[59 µM]
